# Measured values taken from PubChem BioAssay (NCI).
# Compounds without any hit were thinned out: in the full panel of roughly 83,000, 20% have a hit.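 Results are percent growth after 48 hours of single-concentration exposure. 100 means growth as in untreated cells, lower positive values show inhibition; negative values down to -100 show cell death.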 Values without a mark were called inactive. Calls of active or inactive are those of the source. How the source made its calls: active means growth percent below 10; inactive means the rest.
# Tested on: SF-295 CNS
# Assay: NCI-60 one-dose screen, 48 h (100 = growth as untreated, 0 = no growth, -100 = all killed)
# Settings: 10 µM unless noted
row,Structure (SMILES),growth
1,O=C1/C(=C/c2ccc(Oc3ccccc3)cc2)N=C(c2ccccc2)N1CCc1cccs1,82.9%
2,O=C1/C(=C/c2ccc(Cl)cc2)N=C(c2ccccc2)N1CCc1cccs1,51.5%
3,COc1ccc(Sc2ccc3[nH]c(=O)nc(N)c3c2)cc1,106%
4,COc1cc(C(=O)N(C(C)C)C2CCCCC2)cc(OC)c1OC,109%
5,COc1ccc(-c2csc3c2-n2cccc2C3=O)cc1O,-31.7% (active)
6,CCN1C(=O)C2(Nc3ccccc3S2)c2cc(C)ccc21 (stereo not given),101%
7,Cc1nc(-c2ccccc2)cc2c(O)c(C(=O)N/N=C/Cc3ccccc3)[nH]c(=O)c12,117%
8,O=S(=O)(/N=C1C=C/C(=N\S(=O)(=O)c2ccccc2)c2ccccc2\1)c1ccccc1,116%
9,CCCN(CCC)c1ccc(/C=C/c2ccc3cc(OCC)ccc3n2)cc1,91.9%
10,COc1cccc(C2CC(=O)Nc3cc4c(cc32)CCC4)c1OC (stereo not given),29%
11,CC1SC(c2ccc(Cl)cc2)N(CCc2cccs2)C1=O (stereo not given),-2.2% (active)
12,O=C(O)c1ccccc1Oc1cc(-c2ccco2)nc(OCCBr)n1,95.1%
13,COc1ccccc1/C=C/C(=O)/C=C/c1ccccc1O,-37.4% (active)
14,COc1cc(/C=C/C(=O)C(=Cc2ccc(F)c(F)c2)C(=O)/C=C/c2ccc(O)c(OC)c2)ccc1O,53.7%
15,CC1(C)CC(=O)C2=C(C1)Nc1cc3c(cc1C2c1ccc(F)cc1)OCO3 (stereo not given),64.3%
16,Nc1nc(N)c(C=Nc2ccc(Br)cc2)c(Nc2ccc(Br)cc2)n1,83.5%

row,Structure (SMILES),growth
1,COc1cc(/C=C2\C(=O)Nc3ccccc32)cc(OC)c1O,60.6%
2,COc1ccc(C2SC(C)C(=O)N2CCc2cccs2)cc1OC (stereo not given),75.5%
3,CCOC(=O)c1c(-c2cc(OC)c(OC)c(OC)c2)csc1N,65.4%
4,COc1cc(C2CC(=O)Nc3c2ccc2ccccc32)cc(Br)c1OC (stereo not given),-33.7% (active)
5,Cc1ccc(-c2nnc(COc3ccc(-c4nnc(N)s4)cc3)o2)cc1,7.56% (active)
6,COc1cc(/C=C2\C(=O)N(c3c(Cl)cccc3Cl)c3ccccc32)cc(OC)c1O,8.15% (active)
7,COC(=O)[C@H]1CCCN1C(=O)[C@H]1CCCN1C(=O)[C@@H](Cc1c[nH]c2ccccc12)NC(=S)Nc1cc(C(F)(F)F)cc(C(F)(F)F)c1,-50.5% (active)
8,COc1ncnc2c1ncn2C/C(Br)=C(\Br)CCl,97.2%
9,COc1cc(CNCCN2C(=O)c3ccc4c5c(ccc(c35)C2=O)C(=O)N(CCNCc2cc(OC)c(OC)c(OC)c2)C4=O)cc(OC)c1OC,-68% (active)
10,O=C1CN2CCC1C/C2=C\c1ccnc2c(Cl)cccc12 (stereo not given),91.2%
11,O=C1OCC2=C1C(c1ccc3c(c1)OCO3)CC(=O)N2c1cccc(Cl)c1 (stereo not given),96%
12,Cc1ccc(C2SCC(=O)N2NC(=O)c2[nH]c3ccc(F)cc3c2-c2ccccc2)cc1 (stereo not given),92.4%
13,O=C(Nc1ccccc1)Oc1cccc2cccnc12,83.9%
14,CCOC(=O)c1sc(NC(=O)CN2CCC(Cc3ccccc3)CC2)nc1C,42.3%
15,Clc1cccc(Cl)c1Nc1ccc2nnc(-c3ccncc3)n2n1,96%

# Tested on: SF-539 CNS
# Assay: as above
# Settings: 10 µM unless noted
row,Structure (SMILES),growth
1,O=C1/C(=C/c2ccc(Oc3ccccc3)cc2)N=C(c2ccccc2)N1CCc1cccs1,104%
2,O=C1/C(=C/c2ccc(Cl)cc2)N=C(c2ccccc2)N1CCc1cccs1,40.3%
3,COc1ccc(Sc2ccc3[nH]c(=O)nc(N)c3c2)cc1,105%
4,COc1cc(C(=O)N(C(C)C)C2CCCCC2)cc(OC)c1OC,101%
5,COc1ccc(C2OCC(C)(C)CO2)cc1OC,104%
6,O=C(NCc1ccco1)C1CCN(S(=O)(=O)c2ccc(Cl)cc2)CC1,80.9%
7,COc1ccc(-c2csc3c2-n2cccc2C3=O)cc1O,15.6%
8,COC(=O)[C@@H]1CCCN1C(=O)[C@@H]1CCCN1C(=O)[C@@H](Cc1c[nH]c2ccccc12)NC(=S)Nc1cc(C(F)(F)F)cc(C(F)(F)F)c1,89.4%
9,CCN1C(=O)C2(Nc3ccccc3S2)c2cc(C)ccc21 (stereo not given),94.4%
10,Cc1nc(-c2ccccc2)cc2c(O)c(C(=O)N/N=C/Cc3ccccc3)[nH]c(=O)c12,103%
11,O=S(=O)(/N=C1C=C/C(=N\S(=O)(=O)c2ccccc2)c2ccccc2\1)c1ccccc1,123%
12,CCCOC(=O)c1ccc2c(c1)[N+](=O)C(C(=O)c1ccccc1)=C(C(F)(F)F)[N+]2=O,-95% (active)
13,CCCN(CCC)c1ccc(/C=C/c2ccc3cc(OCC)ccc3n2)cc1,90.7%
14,COc1cccc(C2CC(=O)Nc3cc4c(cc32)CCC4)c1OC (stereo not given),60.7%
15,CC1SC(c2ccc(Cl)cc2)N(CCc2cccs2)C1=O (stereo not given),-49.7% (active)
16,O=C(O)c1ccccc1Oc1cc(-c2ccco2)nc(OCCBr)n1,105%
17,COc1ccccc1/C=C/C(=O)/C=C/c1ccccc1O,-63% (active)
18,COc1cc(/C=C/C(=O)C(=Cc2ccc(F)c(F)c2)C(=O)/C=C/c2ccc(O)c(OC)c2)ccc1O,26.9%
19,CC1(C)CC(=O)C2=C(C1)Nc1cc3c(cc1C2c1ccc(F)cc1)OCO3 (stereo not given),102%
20,Nc1nc(N)c(C=Nc2ccc(Br)cc2)c(Nc2ccc(Br)cc2)n1,101%

row,Structure (SMILES),growth
1,COc1cc(/C=C2\C(=O)Nc3ccccc32)cc(OC)c1O,68.8%
2,Brc1ccccc1Nc1ccc2nnc(-c3ccncc3)n2n1,104%
3,O=C(Nc1nc2ccccc2[nH]1)C(=O)Nc1nc2ccccc2[nH]1,95.8%
4,COc1ccc(C2SC(C)C(=O)N2CCc2cccs2)cc1OC (stereo not given),94.1%
5,Oc1ccc(Cl)cc1CNc1nc2ccccc2[nH]1,-50.9% (active)
6,CCOC(=O)c1c(-c2cc(OC)c(OC)c(OC)c2)csc1N,94.7%
7,COc1cc(C2CC(=O)Nc3c2ccc2ccccc32)cc(Br)c1OC (stereo not given),0.195% (active)
8,Cc1ccc(-c2nnc(COc3ccc(-c4nnc(N)s4)cc3)o2)cc1,109%
9,COc1cc(/C=C2\C(=O)N(c3c(Cl)cccc3Cl)c3ccccc32)cc(OC)c1O,45.1%
10,COC(=O)[C@H]1CCCN1C(=O)[C@H]1CCCN1C(=O)[C@@H](Cc1c[nH]c2ccccc12)NC(=S)Nc1cc(C(F)(F)F)cc(C(F)(F)F)c1,74.4%
11,COc1ncnc2c1ncn2C/C(Br)=C(\Br)CCl,11.8%
12,COc1cc(CNCCN2C(=O)c3ccc4c5c(ccc(c35)C2=O)C(=O)N(CCNCc2cc(OC)c(OC)c(OC)c2)C4=O)cc(OC)c1OC,-84% (active)
13,O=C1CN2CCC1C/C2=C\c1ccnc2c(Cl)cccc12 (stereo not given),110%
14,O=C1OCC2=C1C(c1ccc3c(c1)OCO3)CC(=O)N2c1cccc(Cl)c1 (stereo not given),104%
15,Cc1ccc(C2SCC(=O)N2NC(=O)c2[nH]c3ccc(F)cc3c2-c2ccccc2)cc1 (stereo not given),97.6%
16,O=C(Nc1ccccc1)Oc1cccc2cccnc12,95.5%
17,CCOC(=O)c1sc(NC(=O)CN2CCC(Cc3ccccc3)CC2)nc1C,106%
18,CN([N-]C(=O)CC(=O)[N-]N(C)C(=S)c1ccccc1)C(=S)c1ccccc1.[Cu+2],-69.3% (active)
19,Clc1cccc(Cl)c1Nc1ccc2nnc(-c3ccncc3)n2n1,95.7%
